Screens deposited in PubChem BioAssay by National Center for Advancing Translational Sciences (NCATS).
In the library only some 6.9% were active in any assay of this set; here they are far more common.
MCF10A rerep: A quantitative high throughput screen for small molecules that induce DNA re-replication in MCF 10a normal breast cells | MCF 10A DNA re-replication, Hoechst nuclear intensity, 48 h | Potency, µM (doses to about 46.1 µM), for inactives: top-dose activity, positive = re-replication, actives largely listed as activators | actives 2.9% (n = 350,000) | AID 624296, 2012; also: potency is read from the fitted curve at half-maximal effect; % of control where 0% means no effect; nearly all actives have a fitted effect of over 50% in size
SW480 rereplic: A quantitative high throughput screen for small molecules that induce DNA re-replication in SW480 colon adenocarcinoma cells | SW480 DNA re-replication, Hoechst DNA content imaging, 48 h | Potency, µM (doses to about 46.1 µM), inactives show at the top dose re-replication activation, usual class: activators | actives 1.8% (n = 340,000) | AID 624297, 2012; also: potency is read from the fitted curve at half-maximal effect; % of control where 0% means no effect; nearly all actives have a fitted effect of over 55% in size
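Treated cells incubate 48 hr (37 C, 5% CO2), are stained 40 min with Hoechst, and nuclear fluorescence is enumerated; a rise in nuclei with high DNA signal marks re-replication.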
Vif-A3G inh: qHTS for Inhibitors of Vif-A3G Interactions: qHTS; DNA dC->dU-editing enzyme APOBEC-3G (Homo sapiens), Q9HC16; HeLa A3G-eYFP + Vif (tagged APOBEC3G with the HIV-1 protein that degrades it), YFP fluorescence, overnight; Potency, µM (series often up to 46.1 µM), for inactives: at the top dose activity, negative = active, most hits filed as inhibitors; actives 0.076% (n = 410,000); AID 602310, 2012; also: potency is read from the fitted curve at half-maximal effect; % is scaled to controls: 0 for no effect and ±100 for the full control effect; nearly all actives have a fitted effect of over 60% in size
Target sequence (Q9HC16 whole entry, looked up): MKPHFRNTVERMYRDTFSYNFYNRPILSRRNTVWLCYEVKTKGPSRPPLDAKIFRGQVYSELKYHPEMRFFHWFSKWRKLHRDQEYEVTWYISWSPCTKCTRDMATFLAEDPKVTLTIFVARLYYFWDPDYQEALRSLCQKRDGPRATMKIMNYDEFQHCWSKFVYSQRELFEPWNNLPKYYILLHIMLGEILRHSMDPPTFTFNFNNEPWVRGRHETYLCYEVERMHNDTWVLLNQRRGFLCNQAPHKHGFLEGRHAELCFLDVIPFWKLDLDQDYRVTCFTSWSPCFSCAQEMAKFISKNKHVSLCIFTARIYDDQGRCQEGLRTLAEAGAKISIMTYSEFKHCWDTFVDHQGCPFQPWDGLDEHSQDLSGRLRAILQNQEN
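Read-out is eYFP fluorescence (Ex 488/Em 500-530) from Vif-expressing HeLa A3G-eYFP cells; more signal means A3G escaped Vif-mediated degradation. Cells plated overnight, compound pinned in, incubated overnight at 37 deg C.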
IL-1B inflam inh: qHTS for Inhibitors of Inflammasome Signaling: IL-1-beta AlphaLISA Primary Screen; THP-1 LPS/ATP IL-1B secretion, AlphaLISA, 16 h; active compounds read low; activity change, % at 57.5 µM; actives 4.7% (n = 360,000); AID 743279, 2014; in the data active = activity change below about -50%; inconclusive = mostly about -30% to -49%; also: % is scaled to controls: 0 for no effect and ±100 for the full control effect
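THP-1 cells pretreated 1 hr with compounds (up to 57.5 uM final), then stimulated with LPS (250 ng/mL final) plus ATP (1.25 mM final); secreted IL-1B measured by AlphaLISA after 16 hr, decreased signal indicating inhibition.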
Vif-A3F inh: qHTS for Inhibitors of Vif-A3F Interactions: qHTS | AID 602313, 2012 | Potency, µM (series often up to 46.1 µM), for inactives: top-dose activity, negative = active | HeLa A3F-eYFP + Vif (tagged APOBEC3F with the HIV-1 protein that degrades it), YFP fluorescence increase | actives 0.2% (n = 390,000); also: potency is read from the fitted curve at half-maximal effect; % of control where 0% means no effect; nearly all actives have a fitted effect of over 65% in size
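Fluorescence increase (Ex 488/Em 500-530) after overnight compound treatment at 37 deg C flags inhibition of Vif-driven A3F-eYFP loss in stable HeLa A3F-eYFP/Vif cells seeded overnight beforehand.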
Giardia killer: Small Molecules that selectively kill Giardia lamblia: qHTS; actives 0.15% (n = 340,000); activity change, % at 7.66 µM, hits read low; Giardia lamblia trophozoite viability; in the data active = activity change below about -80%; inconclusive = between about -30% and that limit;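 also: parasites exposed to compound for two days anaerobically before the ATP read; % is scaled to controls: 0 for no effect and ±100 for the full control effect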
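Compounds were tested on trophozoites seeded at 100 cells/well and held 48 hrs at 37 deg C anaerobically. An ATP-based luminescent kit measured the remaining live cells.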
* marks the source's active call; other numbers are inactive results; ? = inconclusive; nt = no result shown; [ ] = remark or other dose. Unless noted, calls follow the shape of the dose curve; as a rule, active = well fitted curve in the direction sought with a large enough effect; inconclusive = small, poorly fitted or top-dose-only effect, or another doubt; inactive = no such curve, though single readings can be large; an effect the other way counts as inactive or inconclusive.

SMILES | MCF10A rerep | SW480 rereplic | Vif-A3G inh | IL-1B inflam inh | Vif-A3F inh | Giardia killer
COc1cc(NC(=O)CCc2c(C)nc3c(c(C)nn3-c3ccccc3)c2C)cc(OC)c1OC | nt | nt | -3% | nt | 0% | nt
CCN(CC)c1ccc(C2Nc3cccc4cccc(c34)N2)cc1 | -24% | -20%[1.84 µM] | -8% | -8 | -12% | -3
COC(/C=C/Nc1ccc(OC)cc1)=C(C#N)C#N | -8% | 0% | 2% | -59* | -7% | -1
Cc1nn(-c2ccccc2)c(OC(=O)c2ccccc2)c1S(=O)(=O)c1ccccc1 | nt | nt | 1% | nt | 5% | nt
COc1ccc(Br)cc1CNC(=O)Cn1c(=O)c2cccn2c2ccc(F)cc21 | nt | nt | 4% | nt | -23% | nt
CC(C)OCCCn1c(=O)c2ccccc2n2c(-c3ccc(F)c(F)c3)nnc12 | nt | nt | 4% | nt | -7% | nt
CC(C)c1nn2c(=O)cc(COC(=O)c3ccc(NC(=O)CCc4ccccc4)cc3)nc2s1 | nt | nt | 0% | nt | -12% | nt
O=C(c1ccc(Oc2ccc([N+](=O)[O-])cc2)cc1)N1CCCCCC1 | -2% | 5% | 1% | -78* | 1% | 25
CN1CCN(c2ccccc2NC(=O)c2ccc(N3CCCCC3)c([N+](=O)[O-])c2)CC1 | ? | 16% | 1% | -63* | 2% | 0
O=C(NNc1ccccc1Br)C(O)(c1cccc(C(F)(F)F)c1)c1cccc(C(F)(F)F)c1 | ? | ? | -10% | -59* | 4% | -17
COc1ccc(N(Cc2cc(=O)[nH]c3ccccc23)C(=O)CCl)cc1 | ? | 3.3µM* | ? | -98* | 3% | -19
CC(C)CCN(C(=O)CCSc1ccc(F)cc1)c1c(N)n(Cc2ccccc2)c(=O)[nH]c1=O | 3% | 1% | -17% | -10 | 3% | -8
COc1ccc2ccc3c(c2c1)N=C[C@]1(O3)N(C)c2ccccc2C1(C)C | 18µM* | 15µM* | -10% | -26 | -1% | -16
COC(=O)Nc1ccc2ccc3c(NC(=O)OC)ccc4ccc1c2c43 | 21µM* | ? | ? | 0 | ? | 17
CC[N+](C)(C)c1ccc(/C=C/c2ccc3ccccc3n2)cc1 | nt | nt | -5% | nt | nt | nt
CCN1CCN(C(=O)C2CCN(Cc3cc(Cl)ccc3O)CC2)CC1 | 12µM* | -12% | 1% | -77* | -8% | 23
O=C1NC[C@H](Cc2ccccc2)N(CC2CCN(CCC34CC5CC(CC(C5)C3)C4)CC2)C1=O | 20% | 2% | 1% | -73* | 3% | -28
CCOC(=O)CSc1nc2ccc(NC(=O)COc3ccc(F)cc3)cc2s1 | nt | nt | 1% | nt | -8% | nt
CCCCCCCCCCS(=O)(=O)N/N=C/c1ccc(O)cc1 | 1% | -3% | 3% | ? | -21% | -4
Cc1ccc(S(=O)(=O)N(Cc2ccccc2)c2ccccc2C(=O)NCc2ccco2)cc1 | ? | 3% | -14% | -94* | -7% | -8
NCC1CCN(c2nc3ccccc3c3c2CCCC3)CC1 | ? | ? | 0% | -95* | 7% | -10
CCOc1ccc(CNC(=O)CCS(=O)(=O)c2cc3c4c(c2)CCN4C(=O)CC3)cc1OC | nt | nt | 5% | nt | -1% | nt
COc1ccc(/C=C/C(=O)c2cc(Cl)ccc2O)c(OC)c1 | ? | -32% | -1% | -100* | -5% | -18
C(=N\Nc1nccc(-c2cccnc2)n1)/c1ccccc1 | -4% | 10% | -8% | -54* | -16% | 32
N#CC(C(=O)NCCc1ccccc1)c1nc2ccccc2nc1N1CCOCC1 (centres undefined) | 0% | -4% | ? | -8 | nt | -2
SMILES | MCF10A rerep | SW480 rereplic | Vif-A3G inh | IL-1B inflam inh | Vif-A3F inh | Giardia killer
OC[C@@H]1[C@@H](c2ccccc2)C(c2ccc(F)cc2)=NN1c1ccccc1 | ? | 21µM* | -16% | -11 | 2% | 13
Cn1c(=O)c(C(=O)CCl)c(N)n(Cc2ccccc2)c1=O | 0% | 4% | -12% | -95* | 3% | 7
O=S(=O)(c1ccc(OC(F)(F)F)cc1)N1CCN(c2nc(-c3cccs3)nc3ccccc23)CC1 | nt | nt | 2% | nt | nt | 8
COc1cc(/C=N/NC(=O)c2sc3nc(C)cc(C)c3c2N)ccc1O | 15µM* | ? | -14% | -89* | ? | -19
CCc1[nH]nc2c1C(c1cccnc1)C(C#N)=C(N)O2 (centres undefined) | 0% | -1% | 1% | -27 | -5% | -7
COc1ccc(-c2ccc(F)cc2)cc1[C@H]1[C@H]2C=CC[C@@H](C)[C@@H]2C(=O)N1Cc1ccccc1 | 21µM* | -7%[9.22 µM] | -6% | -5 | -3% | 7
CCN(CC)CCCn1c2c(c(SCC(=O)Nc3cccc4ccccc34)nc1=O)CCC2 | -7% | 8% | 1% | -3 | 1% | 11
NS(=O)(=O)c1ccc(NCc2c(F)cccc2Cl)cc1 | -1% | -7% | 2% | -2 | 5% | -24
Clc1ccc(SCCCCN2CCNCC2)cc1 | 2.9µM* | ? | 3% | 0 | 4% | -25
Cc1ccc2c(c1)C1CN(C)CCC1N2Sc1ccccc1[N+](=O)[O-] (centres undefined) | ? | ? | 0% | -89* | -4% | 6
COC(=O)c1ccc(-c2nc3ccc(C)cc3o2)cc1 | ? | 7.3µM* | ? | -16 | -2% | -23
COC(=O)c1[nH]c2ccc(Br)cc2c1NC(=O)C(C)N1CCN(C2CCCCC2)CC1 (centres undefined) | 7% | ? | -9% | -82* | -13% | 0
Cc1ccc(C(C)C)c(OCC(=O)Nc2sc3c(c2C#N)CC(C)(C)NC3(C)C)c1 | ? | ? | 0% | -12 | -29% | 13
COc1cc(NC(=O)Cn2c(=O)n(C(C)C)c(=O)c3oc4ccccc4c32)cc(OC)c1 | nt | nt | 5% | nt | 8% | nt
COc1ccc2nc(N3C(=O)C(O)=C(C(=O)c4ccco4)C3c3ccc(C)o3)sc2c1 (centres undefined) | ? | -6% | -4% | 52 | -3% | 30
CCc1ccc2nc(N(CCCN(C)C)C(=O)c3ccc(S(=O)(=O)N4CCc5ccccc5C4)cc3)sc2c1 | ? | ? | -6% | -84* | -8% | -1
FC(F)Oc1ccc(C2=Nn3c(nnc3-c3ccccc3Cl)SC2)cc1OCC1CC1 | 1% | -2% | 1% | nt | 0% | 2
O=C(Nc1ccc(S(=O)(=O)N2CCCC2)cc1)c1cccs1 | -4% | 14% | -2% | -4 | 8% | 4
O=C(CCN1C(=O)/C(=C/c2ccccc2Cl)SC1=S)NC1C=CS(=O)(=O)C1 (centres undefined) | 15µM* | ? | -18% | -63* | 8% | -19
